# Measured values as given in PubChem BioAssay (NCATS).
# Results filed as inconclusive are left out. Activity calls are given as the source filed them. Unless noted, calls come from the whole dose curve; as a rule, active = well fitted cell-killing curve with a large enough effect; inconclusive = small, poorly fitted or top-dose-only effect, or effect the other way; inactive = no such curve, though single readings can be large or run the other way.
# Tests used:
# [1] = Quantitative High-Throughput drug screen in 47 multiple myeloma cell lines against the NCATS MIPE library collection: VP6_DJ cell viability assay (AID 1919867); note: nearly all actives have a fitted effect of over 40% in size; note: potency is the fitted concentration of half-maximal effect
# Procedure, shortened: (§1)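 MIPE 4.0 approved/investigational drugs; 500 cells/well; 48 h 37 °C humidified 5% CO2; CTG luminescence readout; DMSO = 100%, media = 0% viability.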
# [2] = Quantitative High-Throughput drug screen in 47 multiple myeloma cell lines against the NCATS MIPE library collection: PE2_PLB cell viability assay (AID 1919869); note: nearly all actives have a fitted effect of over 35% in size; note: potency is the fitted concentration of half-maximal effect
# Procedure, shortened: as §1
# [3] = Quantitative High-Throughput drug screen in 47 multiple myeloma cell lines against the NCATS MIPE library collection: OPM2_DSMZ cell viability assay (AID 1919872); note: nearly all actives have a fitted effect of over 30% in size; note: potency is the fitted concentration of half-maximal effect
# Procedure, shortened: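 Approved and investigational drugs from MIPE 4.0 were added by pin tool to 500 cells per well. After 48 hours at 37C, ATP-based CellTiter-Glo luminescence indicated remaining viability.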
# [4] = Quantitative High-Throughput drug screen in 47 multiple myeloma cell lines against the NCATS MIPE library collection: KMS11_JCRBsus cell viability assay (AID 1919873); note: nearly all actives have a fitted effect of over 50% in size; note: potency is the fitted concentration of half-maximal effect
# Procedure, shortened: as §1
# [5] = Quantitative High-Throughput drug screen in 47 multiple myeloma cell lines against the NCATS MIPE library collection: KMS28BM_JCRB cell viability assay (AID 1919874); note: nearly all actives have a fitted effect of over 35% in size; note: potency is the fitted concentration of half-maximal effect
# Procedure, shortened: as §1
# [6] = qHTS drug screen for cell cycle checkpoint inhibitors in PARPi-resistant BRCA-mutant ovarian cancer cell lines. (AID 1963452; calls by dose curve); conditions: PEO1/OlaR viability, CellTiter-Glo luminescence, 96 h, stronger effect = lower value
# Procedure, shortened: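 PEO1, PEO4 and PEO1/OlaR ovarian cancer cells, 600 per well, exposed 96 h at 37C to a dilution series. Viability read by CellTiter-Glo luminescence, normalized to DMSO and empty wells; activity summarized as Z-AUC.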
# [7] = Quantitative High-Throughput drug screen in 47 multiple myeloma cell lines against the NCATS MIPE library collection: UTMC2_PLB cell viability assay (AID 1919868);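 note: 100% = DMSO-only wells and 0% = media-only wells without cells; nearly all actives have a fitted effect of over 55% in size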
# Procedure, shortened: as §1
# [8] = Quantitative High-Throughput drug screen in 47 multiple myeloma cell lines against the NCATS MIPE library collection: PCM6_Riken cell viability assay (AID 1919870); note: nearly all actives have a fitted effect of over 30% in size; note: potency is the fitted concentration of half-maximal effect
# Procedure, shortened: as §1
# [9] = Quantitative High-Throughput drug screen in 47 multiple myeloma cell lines against the NCATS MIPE library collection: RPMI8226_ATCC cell viability assay (AID 1919871); note: nearly all actives have a fitted effect of over 30% in size; note: potency is the fitted concentration of half-maximal effect
# Procedure, shortened: as §1
# [10] = measured here: PEO1 parental Z-AUC
Structure (SMILES),Potency [1],Potency [2],Potency [3],Potency [4],Potency [5],Z-AUC [6],"Z-AUC [6, 10]",Z-AUC ([6]; measured here: PEO4 Z-AUC),Potency [7],Potency [8],Potency [9]
COc1ccccc1OCC(O)CN1CCN(CC(=O)Nc2c(C)cccc2C)CC1 (configuration not stated),inactive,inactive,inactive,inactive,inactive,-0.161 (inactive),0.571,0.54,–,–,–
CCc1cccc2c3c([nH]c12)C(CC)(CC(=O)O)OCC3 (configuration not stated),–,–,inactive,inactive,inactive,0.208 (inactive),0.962,0.882,inactive,inactive,inactive
COc1ccc2[nH]cc(CCNC(C)=O)c2c1,inactive,inactive,–,inactive,–,1.13 (inactive),1.56,1.13,–,–,inactive
Clc1ccc(C(c2ccccc2Cl)C(Cl)Cl)cc1 (configuration not stated),6.62 µM (active),–,–,18.7 µM (active),16.6 µM (active),-0.334 (inactive),0.14,0.236,–,18.7 µM (active),23.5 µM (active)
Nc1nnc(-c2cccc(Cl)c2Cl)c(N)n1,–,–,inactive,inactive,inactive,-0.438 (inactive),0.568,0.453,inactive,–,inactive
Nc1nc2c(ncn2COC(CO)CO)c(=O)[nH]1,18.7 µM (active),–,23.5 µM (active),18.7 µM (active),29.6 µM (active),1.34 (inactive),1.36,1.37,–,23.5 µM (active),26.4 µM (active)
CCC1(c2ccccc2)C(=O)NCNC1=O,4.69 µM (active),–,inactive,inactive,inactive,1.12 (inactive),0.974,1.04,–,3.72 µM (active),–
CC(C)NCC(O)c1ccc(O)c(O)c1 (configuration not stated),0.0332 µM (active),–,inactive,16.6 µM (active),7.43 µM (active),1.31 (inactive),0.911,0.816,–,1.18 µM (active),–
CC1(CN2CCC(n3c(=O)[nH]c4ccccc43)CC2)OCc2ccccc2-n2cccc21 (configuration not stated),–,–,inactive,–,–,1.14 (inactive),0.846,0.865,–,–,–
CCOC(=O)c1ncn2c1CN(C)C(=O)c1cc(F)ccc1-2,–,inactive,inactive,–,inactive,1.34 (inactive),1.08,1.29,–,inactive,2.64 µM (active)
Clc1ccc2c(c1)C(N1CCNCC1)=Nc1ccccc1O2,–,–,inactive,–,–,–,–,–,–,–,–
CCOC(=O)Nc1ccc(NCc2ccc(F)cc2)nc1N,–,–,inactive,–,–,-0.444 (inactive),-0.223,-0.051,inactive,–,inactive
CN1CCN(C2=Nc3cc(Cl)ccc3Nc3ccccc32)CC1,–,–,inactive,–,inactive,0.802 (inactive),0.75,0.32,–,–,inactive
Nc1ccn([C@H]2CC[C@@H](CO)O2)c(=O)n1,–,inactive,inactive,inactive,inactive,–,–,–,–,–,–
NCCS(=O)(=O)O,–,–,inactive,inactive,–,1.22 (inactive),0.571,0.568,–,inactive,–
Fc1ccc([C@@H]2CCNC[C@H]2COc2ccc3c(c2)OCO3)cc1,–,–,18.7 µM (active),23.5 µM (active),20.9 µM (active),–,–,–,–,inactive,–
NS(=O)(=O)c1cc2c(cc1Cl)NCNS2(=O)=O,–,–,inactive,inactive,–,1.17 (inactive),1.34,1.57,–,–,inactive
CC1(C)O[C@H]2CC(=O)OC[C@]23[C@H]2CC[C@@]4(C)[C@H](c5ccoc5)OC(=O)[C@H]5O[C@]54[C@]2(C)C(=O)C[C@@H]13,–,–,inactive,inactive,inactive,–,–,–,–,–,inactive
CCCNCC(O)COc1ccccc1C(=O)CCc1ccccc1 (configuration not stated),–,–,inactive,–,–,0.52 (inactive),0.498,0.0881,–,inactive,–
Cc1ccc(C(=O)Nc2ccc(S(=O)(=O)O)c3cc(S(=O)(=O)O)cc(S(=O)(=O)O)c23)cc1NC(=O)c1cccc(NC(=O)Nc2cccc(C(=O)Nc3cc(C(=O)Nc4ccc(S(=O)(=O)O)c5cc(S(=O)(=O)O)cc(S(=O)(=O)O)c45)ccc3C)c2)c1,–,–,–,–,inactive,0.147 (inactive),0.903,0.677,–,–,–
Cc1ccccc1N1C(=O)c2cc(S(N)(=O)=O)c(Cl)cc2NC1C (configuration not stated),–,–,inactive,inactive,inactive,-0.939 (inactive),-0.663,-0.859,–,5.9 µM (active),7.43 µM (active)
Cc1cc(C(C)(C)C)cc(C)c1CC1=NCCN1,–,–,inactive,inactive,–,0.735 (inactive),0.684,0.966,inactive,–,inactive
NC(CO)C(=O)NNCc1ccc(O)c(O)c1O (configuration not stated),–,–,18.7 µM (active),–,23.5 µM (active),-0.229 (inactive),-0.392,-0.375,–,inactive,–
COc1nc(C)nc(Cl)c1NC1=NCCN1,–,–,inactive,inactive,inactive,-0.0792 (inactive),-0.161,0.307,–,–,–
COc1cc2nc(N3CCN(C(=O)C4COc5ccccc5O4)CC3)nc(N)c2cc1OC (configuration not stated),–,18.7 µM (active),inactive,18.7 µM (active),16.6 µM (active),–,–,–,–,20.9 µM (active),16.6 µM (active)
CN(C)c1nc(N(C)C)nc(N(C)C)n1,–,–,inactive,–,inactive,1.32 (inactive),0.778,0.807,inactive,–,–
CN(CCOc1ccc(NS(C)(=O)=O)cc1)CCc1ccc(NS(C)(=O)=O)cc1,–,–,inactive,inactive,inactive,–,–,–,–,inactive,inactive
